Data reported in PubChem BioAssay.
For some assays here: Measured potencies and affinities stand elsewhere. Calls of active or inactive are those of the source. Unless noted, the rule behind the calls is not given here.

How the values were obtained:
[1] = antimalarial activity against Dd2 strain (AID 2302;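 active = growth inhibition above 50% at the single 2 µM test dose, taken to imply half-maximal potency below 2 µM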;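 note: 0% = DMSO untreated growth and 100% = chloroquine plus artemisinin killed control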); conditions: P. falciparum Dd2 in RBCs, LDH growth readout, 72 h; at 2 µM; stronger effect = higher value
[2] = HepG2 cytotoxicity, primary screen, cytotoxicity control for P. falciparum antimalarial project, cell-based, ATP luminescence (AID 2303;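 active = inhibition above 50%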;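 note: 0% = DMSO wells and 100% = digitonin-killed cells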); conditions: HepG2 viability, 24-48 h, at 10 µM, stronger effect = higher value
[3] = molecular target: L-lactate dehydrogenase (Plasmodium falciparum (isolate CDC / Honduras)) (UniProt Q27743); experiment: PfLDH activity inhibition – cell lysate, 3D7 strain, counter-screen for P. falciparum growth inhibition project (AID 2304);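 note: 0% = vehicle and 100% = reference inhibitor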; conditions: P. falciparum 3D7 crude extract, LDH APAD/NBT absorbance; at 2 µM; stronger effect = higher value
[4] = inhibition of 3D7 malaria parasite growth – strain 3D7 (AID 2306);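 note: 0% = DMSO wells and 100% = chloroquine plus artemisinin control wells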; conditions: P. falciparum 3D7 erythrocytic growth, LDH absorbance, 72 h; at 2 µM; stronger effect = higher value
[5] = molecular target: Calcium-dependent protein kinase 1 (Plasmodium falciparum (isolate 3D7)) (UniProt P62344); experiment: PfCDPK1 kinase inhibitors, biochemical, TCAMS library (AID 1159585; cut-off not given, nearly all actives have IC50 up to about 0.98 µM;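 note: inhibitors leave more ATP so luminescence rises with inhibition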); conditions: recombinant PfCDPK1, Kinase-Glo ATP depletion luminescence
[6] = molecular target: Plasmodium falciparum protein kinase 6 (PK6, PF3D7_1337100) (UniProt Q8IDW1); experiment: PfPK6 kinase inhibitors, biochemical, TCAMS library (AID 1159586); conditions: recombinant PfPK6, Kinase-Glo ATP depletion luminescence
[7] = molecular target: Protein kinase 7 (PK7), Plasmodium falciparum 3D7 (PF3D7_0213400) (UniProt Q7YTF7); experiment: inhibition of Plasmodium PK7 catalytic activity – biochemical, TCAMS antimalarial set, Kinase-Glo luminescence (AID 1159587); conditions: recombinant PfPK7, Kinase-Glo ATP depletion luminescence
[8] = molecular target: Calcium-dependent protein kinase 4 (Plasmodium falciparum (isolate 3D7)) (UniProt Q8IBS5); experiment: PfCDPK4 kinase inhibitors, biochemical, TCAMS library (AID 1159588; cut-off not given, nearly all actives have IC50 up to about 0.91 µM); conditions: recombinant PfCDPK4, Kinase-Glo ATP depletion luminescence
Chain of Calcium-dependent protein kinase 4 (Plasmodium falciparum (isolate 3D7)) (Q8IBS5 whole entry, looked up): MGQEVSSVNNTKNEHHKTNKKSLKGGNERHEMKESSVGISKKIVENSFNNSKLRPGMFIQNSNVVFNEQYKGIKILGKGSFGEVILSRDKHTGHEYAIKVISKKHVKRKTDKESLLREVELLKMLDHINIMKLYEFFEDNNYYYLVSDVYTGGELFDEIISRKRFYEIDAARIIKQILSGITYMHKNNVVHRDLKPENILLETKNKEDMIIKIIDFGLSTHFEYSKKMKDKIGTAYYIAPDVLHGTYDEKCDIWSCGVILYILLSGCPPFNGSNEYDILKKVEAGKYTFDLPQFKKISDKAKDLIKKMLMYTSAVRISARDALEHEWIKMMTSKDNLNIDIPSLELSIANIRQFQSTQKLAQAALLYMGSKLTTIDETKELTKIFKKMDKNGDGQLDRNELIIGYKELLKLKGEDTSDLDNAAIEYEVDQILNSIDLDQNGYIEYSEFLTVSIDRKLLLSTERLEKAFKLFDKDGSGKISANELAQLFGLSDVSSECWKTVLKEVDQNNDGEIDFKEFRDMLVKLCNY

Chain of L-lactate dehydrogenase (Plasmodium falciparum (isolate CDC / Honduras)) (Q27743 whole entry, looked up): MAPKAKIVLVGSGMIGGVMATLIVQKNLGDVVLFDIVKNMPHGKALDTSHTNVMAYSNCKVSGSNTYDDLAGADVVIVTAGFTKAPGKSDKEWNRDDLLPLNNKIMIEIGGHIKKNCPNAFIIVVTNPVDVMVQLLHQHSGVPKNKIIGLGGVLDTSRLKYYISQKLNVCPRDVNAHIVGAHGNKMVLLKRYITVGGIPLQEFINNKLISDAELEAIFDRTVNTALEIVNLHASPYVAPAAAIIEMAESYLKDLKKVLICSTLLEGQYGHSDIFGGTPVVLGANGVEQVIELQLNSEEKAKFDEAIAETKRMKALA
Chain of Calcium-dependent protein kinase 1 (Plasmodium falciparum (isolate 3D7)) (P62344 whole entry, looked up): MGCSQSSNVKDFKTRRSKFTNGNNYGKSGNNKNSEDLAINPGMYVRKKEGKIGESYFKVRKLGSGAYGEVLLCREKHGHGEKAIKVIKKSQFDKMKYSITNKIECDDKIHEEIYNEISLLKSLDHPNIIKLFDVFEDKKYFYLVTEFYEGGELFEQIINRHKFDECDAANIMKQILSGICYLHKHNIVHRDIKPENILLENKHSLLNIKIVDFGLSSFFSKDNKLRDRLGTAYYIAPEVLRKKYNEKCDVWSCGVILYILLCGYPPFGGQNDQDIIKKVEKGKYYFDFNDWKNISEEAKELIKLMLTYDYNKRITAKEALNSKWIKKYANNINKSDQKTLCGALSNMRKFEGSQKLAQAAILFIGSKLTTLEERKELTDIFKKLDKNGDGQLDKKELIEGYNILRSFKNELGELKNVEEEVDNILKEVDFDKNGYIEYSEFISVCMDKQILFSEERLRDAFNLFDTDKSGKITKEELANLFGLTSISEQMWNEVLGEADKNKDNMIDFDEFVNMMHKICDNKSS
Chain of Protein kinase 7 (PK7), Plasmodium falciparum 3D7 (PF3D7_0213400) (Q7YTF7 1-343): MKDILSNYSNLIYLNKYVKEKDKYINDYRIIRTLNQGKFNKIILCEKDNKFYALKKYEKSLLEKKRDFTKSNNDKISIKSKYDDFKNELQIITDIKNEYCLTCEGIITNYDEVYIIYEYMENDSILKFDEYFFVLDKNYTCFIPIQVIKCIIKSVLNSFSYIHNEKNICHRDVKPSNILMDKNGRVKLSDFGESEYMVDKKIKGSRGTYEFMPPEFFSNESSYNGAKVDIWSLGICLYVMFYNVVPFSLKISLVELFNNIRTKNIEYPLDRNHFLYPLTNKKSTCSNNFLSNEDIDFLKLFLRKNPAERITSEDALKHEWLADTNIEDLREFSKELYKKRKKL
Chain of Plasmodium falciparum protein kinase 6 (PK6, PF3D7_1337100) (Q8IDW1 1-305): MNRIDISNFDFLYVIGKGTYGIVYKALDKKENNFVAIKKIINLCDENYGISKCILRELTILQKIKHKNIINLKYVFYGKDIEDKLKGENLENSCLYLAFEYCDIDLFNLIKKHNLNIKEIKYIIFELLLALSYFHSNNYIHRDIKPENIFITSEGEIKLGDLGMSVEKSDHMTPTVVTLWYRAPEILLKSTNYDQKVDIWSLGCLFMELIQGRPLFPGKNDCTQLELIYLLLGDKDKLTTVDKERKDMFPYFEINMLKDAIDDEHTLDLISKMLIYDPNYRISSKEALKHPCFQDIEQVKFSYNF

Cc1cc(N[C@@H](Cc2ccccc2)C(=O)Nc2ccccc2)nc(NCCc2ccc(F)cc2)n1
active: growth inhibition [1] 81% | growth inhibition [4] 96%
inactive: inhibition [2] 26% | inhibition [3] 0% | outcome [5] | outcome [6] | outcome [7] | outcome [8]

CCC(CC(C)C(=O)O)=C(c1ccccc1)c1ccccc1 (stereo not given)
active: growth inhibition [4] 98%
inactive: growth inhibition [1] 1% | inhibition [2] 12% | inhibition [3] 5% | outcome [5] | outcome [6] | outcome [7] | outcome [8]

O=C(/C=C/c1ccccc1Cl)Nc1ccc(Br)c(OCCN2CCN(CCN3CCCC3)CC2)c1
active: growth inhibition [1] 89% | growth inhibition [4] 99%
inactive: inhibition [2] 26% | inhibition [3] -7% | outcome [5] | outcome [6] | outcome [7] | outcome [8]

COC(=O)c1noc(C)c1I
active: growth inhibition [4] 99%
inactive: growth inhibition [1] 2% | inhibition [2] 5% | inhibition [3] -9% | outcome [5] | outcome [6] | outcome [7] | outcome [8]

CCCCCCc1cc2cc(-c3csc(C=Cc4ccccc4)n3)c(=O)oc2cc1O
inactive: inhibition [2] 17% | inhibition [3] 2% | outcome [5] | outcome [6] | outcome [7] | outcome [8]
active: growth inhibition [1] 75% | growth inhibition [4] 96%

CNCc1ccc(CN(C)c2nc(N)c3cc(OC)c(OC)cc3n2)cc1
inactive: growth inhibition [1] 3% | inhibition [2] 12% | inhibition [3] 5% | outcome [5] | outcome [6] | outcome [7] | outcome [8]
active: growth inhibition [4] 96%

CC[C@H](NC(=O)c1c(CN2CCC(N3CCCCC3)CC2)c(-c2ccccc2)nc2c(Cl)c(O)ccc12)c1ccccc1
inactive: inhibition [2] -1% | inhibition [3] -3% | outcome [5] | outcome [6] | outcome [7] | outcome [8]
active: growth inhibition [1] 66% | growth inhibition [4] 101%

O=C(Nc1cccc(CN2CCCN(Cc3cccc(Cl)c3)CC2)c1)c1ccc(-c2ccccc2)cc1
inactive: growth inhibition [1] 14% | inhibition [2] 44% | inhibition [3] 1% | outcome [5] | outcome [6] | outcome [7] | outcome [8]
active: growth inhibition [4] 86%

C[C@H](Cc1ccc(S(=O)(=O)c2ccc(C[C@@H](C)NC[C@H](O)c3cccc(Cl)c3)cc2)cc1)NC[C@H](O)c1cccc(Cl)c1
active: growth inhibition [1] 98% | inhibition [2] 100% | growth inhibition [4] 99%
inactive: inhibition [3] -9% | outcome [5] | outcome [6] | outcome [7] | outcome [8]

O=C(/C=C/c1ccc(Cl)c(Cl)c1)NCCCCCN1CCC(NC(=O)Nc2ccc(C(F)(F)F)cc2)CC1
inactive: growth inhibition [1] 34% | inhibition [3] 3% | outcome [5] | outcome [6] | outcome [7] | outcome [8]
active: inhibition [2] 58% | growth inhibition [4] 94%

CNCCNCc1cccc(-c2cccc(-c3nc4ccc(F)cc4[nH]3)c2)c1
active: growth inhibition [4] 98%
inactive: growth inhibition [1] 15% | inhibition [2] 20% | inhibition [3] -2% | outcome [5] | outcome [6] | outcome [7] | outcome [8]

N#Cc1cccc(C(=O)Nc2ccc(-c3ccc(CN4CCCC4)cc3)cc2)c1
active: growth inhibition [4] 92%
inactive: growth inhibition [1] 32% | inhibition [2] 38% | inhibition [3] -5% | outcome [5] | outcome [6] | outcome [7] | outcome [8]

O=C(NCCCCCN1CCC(c2c[nH]c3ccccc23)CC1)Nc1cccc(C(F)(F)F)c1
inactive: growth inhibition [1] 11% | inhibition [3] -1% | outcome [5] | outcome [6] | outcome [7] | outcome [8]
active: inhibition [2] 51% | growth inhibition [4] 97%

Nc1c2c(nc3ccc(Oc4ccc(Cl)cc4)cc13)CCCC2
active: growth inhibition [1] 65% | growth inhibition [4] 100%
inactive: inhibition [2] 42% | inhibition [3] -8% | outcome [5] | outcome [6] | outcome [7] | outcome [8]

CCc1cn2c3c(cc(C(=O)N[C@@H](Cc4cccc(F)c4)[C@H](O)CNC4CC4)cc13)N(C)S(=O)(=O)CC2
active: growth inhibition [1] 98% | growth inhibition [4] 98%
inactive: inhibition [2] 2% | inhibition [3] 1% | outcome [5] | outcome [6] | outcome [7] | outcome [8]

CN(C)c1cccc2c1nc(-c1ccco1)n2CCNCc1ccccc1
inactive: inhibition [2] -1% | inhibition [3] 2% | outcome [5] | outcome [6] | outcome [7] | outcome [8]
active: growth inhibition [1] 97% | growth inhibition [4] 98%

CC(C)CCCC(C)(C)NC[C@@H](O)[C@H](Cc1ccccc1)NC(=O)c1cccc(CCC2CC2)c1
inactive: inhibition [3] 0% | outcome [5] | outcome [6] | outcome [7] | outcome [8]
active: growth inhibition [1] 52% | inhibition [2] 100% | growth inhibition [4] 98%

NC(N)=NN=Cc1c2ccccc2c(Cl)c2c(Cl)cccc12
inactive: inhibition [3] -3% | outcome [5] | outcome [6] | outcome [7] | outcome [8]
active: growth inhibition [1] 72% | inhibition [2] 71% | growth inhibition [4] 91%

FC(F)(F)Oc1cccc(CNc2noc(-c3sccc3Br)n2)c1
inactive: inhibition [2] 0% | inhibition [3] -3% | outcome [5] | outcome [6] | outcome [7] | outcome [8]
active: growth inhibition [1] 97% | growth inhibition [4] 100%

COc1ccc(Cl)cc1N1CCN(CCCNC(=O)c2ccc(-c3nc4cc(Cl)c(F)cc4[nH]3)cc2)CC1
active: growth inhibition [1] 98% | growth inhibition [4] 101%
inactive: inhibition [2] 3% | inhibition [3] 6% | outcome [5] | outcome [6] | outcome [7] | outcome [8]

CCc1ccc(CN(CCCOc2cccc(CC(=O)NCc3cnc[nH]3)c2)Cc2ccc(-n3ccnc3)cc2)cc1
inactive: growth inhibition [1] 28% | inhibition [2] 1% | inhibition [3] -2% | outcome [5] | outcome [6] | outcome [7] | outcome [8]
active: growth inhibition [4] 99%

O=C(NCc1ccccc1F)c1ccc(N2CCC(NCc3cccc(-n4cccn4)c3)CC2)cc1
active: growth inhibition [4] 89%
inactive: growth inhibition [1] 3% | inhibition [2] 9% | inhibition [3] 4% | outcome [5] | outcome [6] | outcome [7] | outcome [8]

CC(C)[C@@H](NC(=O)NC1CCC(CCN2[C@@H]3CC[C@H]2CC(OC(=O)C(CO)c2ccccc2)C3)CC1)C(O)(c1ccccc1)c1ccccc1 (stereo not given in full)
active: growth inhibition [1] 56% | growth inhibition [4] 96%
inactive: inhibition [2] 19% | inhibition [3] 2% | outcome [5] | outcome [6] | outcome [7] | outcome [8]

COc1ccc2ncc(F)c([C@H](O)CN3CCC(NCc4ccc5c(c4)NC(=O)CO5)CC3)c2c1
active: growth inhibition [1] 101% | growth inhibition [4] 102%
inactive: inhibition [2] 16% | inhibition [3] -1% | outcome [5] | outcome [6] | outcome [7] | outcome [8]

O=C(Nc1ccc(Cl)cc1)Nc1ccc2nonc2c1
active: growth inhibition [1] 77% | growth inhibition [4] 94%
inactive: inhibition [2] -25% | inhibition [3] -4% | outcome [5] | outcome [6] | outcome [7] | outcome [8]

COc1nc2c(CCN3CCC(NCc4ccc5c(n4)NC(=O)CO5)CC3)c(Cl)cnc2cc1F
active: growth inhibition [4] 99%
inactive: growth inhibition [1] 40% | inhibition [2] 17% | inhibition [3] -9% | outcome [5] | outcome [6] | outcome [7] | outcome [8]

CN1CCN(c2ccc(-c3cc(-c4ccncc4)c(-c4ccc(Cl)c(O)c4)o3)cc2)CC1
active: growth inhibition [1] 98% | growth inhibition [4] 101%
inactive: inhibition [2] -13% | inhibition [3] -4% | outcome [5] | outcome [6] | outcome [7] | outcome [8]

CCN(CC)CCCNC(=O)/C(=C/C=C/c1cc2cc(Cl)c(Cl)cc2[nH]1)OC
inactive: growth inhibition [1] 21% | inhibition [2] 38% | inhibition [3] -2% | outcome [5] | outcome [6] | outcome [7] | outcome [8]
active: growth inhibition [4] 84%

COc1ccc(CNCc2ccsc2)cc1-c1ccc(S(=O)(=O)NCCN2CCCC2)c(C)c1
active: growth inhibition [4] 85%
inactive: growth inhibition [1] 43% | inhibition [2] 49% | inhibition [3] -1% | outcome [5] | outcome [6] | outcome [7] | outcome [8]

COc1ccc(CCN2CCC(Nc3nc4ccccc4n3CCc3ccc(OC)cc3)CC2)cc1
inactive: inhibition [2] 34% | inhibition [3] -1% | outcome [5] | outcome [6] | outcome [7] | outcome [8]
active: growth inhibition [1] 88% | growth inhibition [4] 101%

OCC1CCN(Cc2cccc(-c3ccc(-c4nc5ccc(C(F)(F)F)cc5[nH]4)cc3)c2)CC1
inactive: inhibition [2] 25% | inhibition [3] -3% | outcome [5] | outcome [6] | outcome [7] | outcome [8]
active: growth inhibition [1] 95% | growth inhibition [4] 101%

CN1CCc2cc(I)c(O)cc2C1Cc1ccccc1Cl (stereo not given)
inactive: inhibition [2] -7% | inhibition [3] -2% | outcome [5] | outcome [6] | outcome [7] | outcome [8]
active: growth inhibition [1] 96% | growth inhibition [4] 98%

CCCOc1ccc2ccccc2c1CNCCCCCCNCc1c(OCCC)ccc2ccccc12
inactive: inhibition [3] 0% | outcome [5] | outcome [6] | outcome [7] | outcome [8]
active: growth inhibition [1] 90% | inhibition [2] 100% | growth inhibition [4] 94%

O=C(Nc1cccc(Cl)c1)N[C@H]1CCN(Cc2ccc(OCCCN3CCCCC3)cc2)C1
active: growth inhibition [4] 99%
inactive: growth inhibition [1] -3% | inhibition [2] 15% | inhibition [3] 1% | outcome [5] | outcome [6] | outcome [7] | outcome [8]

CN(C)Cc1c(O)ccc2[nH]c(-c3ccc(F)cc3F)nc12
inactive: growth inhibition [1] 17% | inhibition [2] 4% | inhibition [3] -2% | outcome [5] | outcome [6] | outcome [7] | outcome [8]
active: growth inhibition [4] 99%

CCOc1ccc(C(=O)Nc2cc(Br)c3c(c2)CNCC3)cc1C#N
active: growth inhibition [4] 97%
inactive: growth inhibition [1] 32% | inhibition [2] 17% | inhibition [3] -6% | outcome [5] | outcome [6] | outcome [7] | outcome [8]

CCOC(=O)c1c(CCc2ccc(C(F)(F)F)cc2)nc2c(c1-c1ccc(C(=O)N[C@@H](C)c3ccncc3)cc1)C(=O)N1CCC[C@@H]21
active: growth inhibition [1] 68% | growth inhibition [4] 85%
inactive: inhibition [2] -3% | inhibition [3] -2% | outcome [5] | outcome [6] | outcome [7] | outcome [8]

Cc1ccc(-c2cnc(N)c3cc(-c4ccnc(N)n4)ccc23)cc1
inactive: inhibition [2] 41% | inhibition [3] -5% | outcome [5] | outcome [6] | outcome [7] | outcome [8]
active: growth inhibition [1] 94% | growth inhibition [4] 99%

CCOc1cc(C(=O)NCCN(C(C)C)C(C)C)ccc1-c1nc2ccc(Cl)cc2[nH]1
active: growth inhibition [1] 90% | growth inhibition [4] 101%
inactive: inhibition [2] 4% | inhibition [3] 2% | outcome [5] | outcome [6] | outcome [7] | outcome [8]

CC(=O)OC[C@H]1O[C@@H](C#Cc2ccccc2)[C@H](OC(C)=O)[C@@H](OC(C)=O)[C@@H]1OC(C)=O
active: growth inhibition [1] 90% | growth inhibition [4] 95%
inactive: inhibition [2] 5% | inhibition [3] 0% | outcome [5] | outcome [6] | outcome [7] | outcome [8]
